The target in assay [1] is Aryl hydrocarbon receptor (Homo sapiens) (UniProt P35869). Kind of assay: qHTS assay to identify small molecule that activate the aryl hydrocarbon receptor (AhR) signaling pathway (AID 743085).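 Further: HG2L7.5c1 human HepG2 liver cells with stably integrated DRE-driven firefly reporter; series mostly up to about 70 µM; nearly all actives have a fitted effect of over 15% in size.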 The method, boiled down: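 HepG2 cells (HG2L7.5c1) stably carrying a firefly luciferase reporter driven by 20 dioxin responsive elements were exposed to compound for 24 h at 37C after a 5 h settling period; luminescence rise (ONE-Glo) indicated activation.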
Chain of Aryl hydrocarbon receptor (Homo sapiens) (P35869 whole entry, looked up): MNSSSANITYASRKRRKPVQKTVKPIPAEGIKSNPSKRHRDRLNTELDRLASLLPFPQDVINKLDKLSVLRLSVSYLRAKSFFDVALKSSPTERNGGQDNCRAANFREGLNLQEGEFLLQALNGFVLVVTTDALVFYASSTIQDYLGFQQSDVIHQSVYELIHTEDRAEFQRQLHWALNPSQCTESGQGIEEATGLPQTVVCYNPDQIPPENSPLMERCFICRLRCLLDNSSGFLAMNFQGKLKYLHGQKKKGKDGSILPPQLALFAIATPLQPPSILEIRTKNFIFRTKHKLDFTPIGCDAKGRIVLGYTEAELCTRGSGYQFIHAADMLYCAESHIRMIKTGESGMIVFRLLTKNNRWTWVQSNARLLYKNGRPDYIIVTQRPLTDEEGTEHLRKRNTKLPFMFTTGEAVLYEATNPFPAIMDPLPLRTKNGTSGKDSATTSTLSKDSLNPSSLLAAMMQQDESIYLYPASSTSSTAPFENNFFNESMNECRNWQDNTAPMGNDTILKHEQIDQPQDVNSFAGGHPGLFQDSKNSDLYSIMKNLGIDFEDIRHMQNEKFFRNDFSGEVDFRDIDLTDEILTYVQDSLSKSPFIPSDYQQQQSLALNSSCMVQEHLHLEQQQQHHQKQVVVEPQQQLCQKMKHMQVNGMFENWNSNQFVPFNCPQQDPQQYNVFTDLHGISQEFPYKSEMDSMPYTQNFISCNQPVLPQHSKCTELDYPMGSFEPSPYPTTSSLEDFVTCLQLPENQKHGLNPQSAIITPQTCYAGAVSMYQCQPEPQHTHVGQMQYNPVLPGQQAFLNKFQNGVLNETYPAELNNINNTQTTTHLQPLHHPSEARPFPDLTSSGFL

A short description of assay [2]: qHTS assay to identify small molecule that activate the aryl hydrocarbon receptor (AhR) signaling pathway - cell viability counter screen (AID 743086).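 Further: HepG2 liver cells carrying the AhR DRE luciferase reporter; series mostly up to about 70 µM; nearly all actives have a fitted effect of over 45% in size.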 The method, boiled down: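 HepG2-AhR-luc (HG2L7.5c1) cells, 4000/well, treated 24 h at 37 C with compound; viability measured as CellTiter-Fluor fluorescence after 30 min in the same wells as the luciferase read.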
(qHTS replaces the single test concentration by a dilution series.)

Assay [3] can be described thus: qHTS assay for small molecule activators of the heat shock response signaling pathway - cell viability counter screen (AID 743209). Further: nearly all actives have a fitted effect of over 50% in size. Further: potency means the concentration at half of the fitted maximal effect. Summed up: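 HSE-bla HeLa; 1500 cells/well; overnight 37 C, 5% CO2; compound 5 h 37 C; LiveBLAzer B/G substrate 2.5 h RT; CellTiter-Glo 30 min RT; luminescence.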
Assay [4] can be described thus: qHTS assay to identify small molecule agonists of the peroxisome proliferator-activated receptor delta (PPARd) signaling pathway - cell viability counter screen (AID 743211). Further: nearly all actives have a fitted effect of over 55% in size. Further: potency means the concentration at half of the fitted maximal effect. Summed up: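 PPARd-bla HEK293H cells (UAS-beta-lactamase reporter) were treated with compounds for 17 h at 37 C. Viability was then read in the same wells by CellTiter-Glo luminescence after 30 min at room temperature.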

A short description of assay [5]: qHTS assay for small molecule agonists of the antioxidant response element (ARE) signaling pathway - cell viability counter screen (AID 743203; calls by dose curve; further: nearly all actives have a fitted effect of over 55% in size; further: potency means the concentration at half of the fitted maximal effect). The method, boiled down:
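Luminescence read-out (CellTiter-Glo, 30 min at room temperature) measured cell viability in the same wells as the ARE beta-lactamase reporter. HepG2 ARE-bla cells were treated with compounds for 16 hrs at 37C/5% CO2.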

A short description of assay [6]: qHTS assay for small molecule activators of the heat shock response signaling pathway (AID 743210; active means well fitted activation curve with a large enough effect in the signal ratio in the repeat runs, with a control signal flat, not every such curve was filed as active; the % refers to the signal ratio; further: series mostly up to about 63 µM). Summed up: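 Beta-lactamase reporter read-out: FRET substrate fluorescence after 2.5 h at RT, following 5 h compound treatment at 37 C of HeLa cells carrying HSE-driven bla reporter; quantitative HTS format.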
A short description of assay [7]: qHTS assay to identify small molecule antagonists of the peroxisome proliferator-activated receptor gamma (PPARg) signaling pathway - cell viability counter screen (AID 743194). Further: nearly all actives have a fitted effect of over 55% in size. Further: potency means the concentration at half of the fitted maximal effect. Particulars: Potency: co-treated with 50 nM rosiglitazone unless noted. The method, boiled down:
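Cytotoxicity counter screen in PPARg-bla HEK293H cells, same wells as reporter assay. Compounds plus 50 nM rosiglitazone (final) for 17 h at 37 C, then viability read by CellTiter-Glo luminescence.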

In assay [8] the target is Peroxisome proliferator-activated receptor gamma (Homo sapiens) (UniProt P37231). Nature of the assay: qHTS assay to identify small molecule agonists of the peroxisome proliferator-activated receptor gamma (PPARg) signaling pathway (AID 743094; active means well fitted activation curve with a large enough effect in the signal ratio in the repeat runs, not every such curve was filed as active; the % refers to the signal ratio). The method, boiled down:
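HEK293H PPARg-bla cells, 5 h settle at 37C/5% CO2; compound (DMSO) 17 h, 37C; B/G FRET substrate 1 h RT; fluorescence intensity read-out. qHTS format.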

The target is the same in assay [9]. Kind of assay: qHTS assay to identify small molecule antagonists of the peroxisome proliferator-activated receptor gamma (PPARg) signaling pathway (AID 743191; calls by dose curve; further: series mostly up to about 63 µM; nearly all actives have a fitted effect of over 30% in size). Summed up:
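GeneBLAzer PPARg UAS-bla HEK293H cells, 5 h post-plating, exposed to compounds 17 h at 37C. LiveBLAzer B/G FRET substrate added for 1 h at room temperature; beta-lactamase reporter read by fluorescence intensity.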

The nature of assay [10]: qHTS assay for small molecule agonists of the antioxidant response element (ARE) signaling pathway (AID 743202; active means well fitted activation curve with a large enough effect in the signal ratio in the repeat runs, not every such curve was filed as active; the % refers to the signal ratio; further: potency means the concentration at half of the fitted maximal effect). The method, boiled down:
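HepG2 ARE-bla reporter line, 2,000 cells/well; 5 h preincubation 37 C/5% CO2; compound (DMSO) 16 h 37 C; B/G FRET substrate 2 h RT; fluorescence intensity.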

“And” between values parts separate entries of the source, which are not always exact repeats. Identical values can stand only once. Inconclusive results are not listed. The source made the active and inactive calls. Unless noted, the call rests on the fitted dose curve; in most records, active means well fitted curve in the direction sought with a large enough effect in the repeat runs; inconclusive means weak or mixed curves; inactive means no such curve, though single readings can be large; an effect the other way counts as inactive or inconclusive.
On the % scale 0 is the no-effect control and ±100 the full control effect.

Chain of Peroxisome proliferator-activated receptor gamma (Homo sapiens) (P37231 whole entry, looked up): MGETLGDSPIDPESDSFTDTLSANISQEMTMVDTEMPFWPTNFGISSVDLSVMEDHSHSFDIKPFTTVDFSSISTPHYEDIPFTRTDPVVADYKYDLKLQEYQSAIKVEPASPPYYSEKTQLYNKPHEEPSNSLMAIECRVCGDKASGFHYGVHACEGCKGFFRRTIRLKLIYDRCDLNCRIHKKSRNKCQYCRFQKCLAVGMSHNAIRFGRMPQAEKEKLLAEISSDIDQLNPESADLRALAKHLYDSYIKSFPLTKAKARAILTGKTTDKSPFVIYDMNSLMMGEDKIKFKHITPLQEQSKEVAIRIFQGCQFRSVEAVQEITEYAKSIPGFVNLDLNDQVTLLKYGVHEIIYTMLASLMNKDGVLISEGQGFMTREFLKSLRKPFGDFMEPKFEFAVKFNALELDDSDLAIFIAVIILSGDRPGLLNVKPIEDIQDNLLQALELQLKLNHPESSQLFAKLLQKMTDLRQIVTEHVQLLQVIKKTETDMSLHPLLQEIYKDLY

With `N#CCCC(Br)(C#N)CBr` (stereo not given), the Potency result in [1], in [2] and in assay [4] was “inactive” throughout. Also, in [3], the Potency was 49 µM (active).
As for `O=C(O)COc1nc(Cl)c(Cl)cc1Cl`, the Potency result in [1], in assay [5], in [3], in assay [6] and in assay [4] was “inactive” in each case.
`O=C1c2ccccc2C(=O)C1C(=O)C(c1ccccc1)c1ccc(Cl)cc1` (stereo not given): the Potency entry in assay [1] and in assay [2] was “inactive” in each case. Further, the Potency was 11 µM (active) in assay [7] and 24.5 µM (active) in assay [4].
`S=C(SSC(=S)N1CCCCC1)N1CCCCC1`: the Potency result in assay [1], in [7] and in assay [5] was “inactive” throughout. Besides, the Potency is 0.106 µM (active) in assay [3] and 0.188 µM (active) in [4].
As to `CCCN(CCC)CCc1c[nH]c2ccccc12`, the Potency entry in assay [1], in assay [8], in assay [9], in [7], in assay [5] and in [3] was “inactive” each time. Further, in assay [4], the Potency entry was “inactive”.
Take `COC(=O)N(C(=O)N1CO[C@@]2(C(=O)OC)Cc3cc(Cl)ccc3C2=N1)c1ccc(OC(F)(F)F)cc1`: the Potency entry in [1], in [2], in assay [5], in assay [3] and in assay [4] was “inactive” in each case.
As to `C[C@@H]1O[C@@H](O[C@H]2C[C@@H](O)[C@]3(CO)[C@H]4[C@H](O)C[C@]5(C)[C@@H](C6=CC(=O)OC6)CC[C@]5(O)[C@@H]4CC[C@]3(O)C2)[C@H](O)[C@H](O)[C@H]1O`, the Potency result in assay [1], in assay [2] and in assay [6] was “inactive” each time. For the same compound, the Potency in [7] was 13.1 nM (active) and 119 nM (active); in [3], 20.8 nM (active) and 266 nM (active); in [4], 46.5 nM (active) and 188 nM (active).
Regarding `O=C(CBr)c1ccc(O)cc1`, the Potency result in [1], in assay [2], in assay [7] and in [4] was “inactive” throughout.
Turning to `[CH3][Hg][Cl]`, the Potency entry in assay [1] and in [2] was “inactive” in each case. In addition, the Potency in assay [7] is 12.3 µM (active); in assay [5] it was 8.61 µM (active); in [3], 54.8 µM (active); in [4], 12.3 µM (active).
For the compound `CCOCn1c(-c2ccc(Cl)cc2)c(C#N)c(Br)c1C(F)(F)F`, in assay [1], the Potency entry is “inactive”. Further, the Potency in [7] is 1.95 µM (active); in assay [4], 19.5 µM (active).
Regarding `CCCCCCCCCCCCCCCC[n+]1ccccc1`, the Potency result in assay [1] is “inactive”. Further, the Potency in assay [7] was 26.6 µM (active) [middle of 4 runs]; in assay [5], 26.9 µM (active) [middle of 4 runs]; in assay [3], 28.8 µM (active) and 24.5 µM (active) and 48.3 µM (active); in assay [4], 23.7 µM (active) [middle of 4 runs].
Consider `CCOc1cc(C(C)(C)C)ccc1C1COC(c2c(F)cccc2F)=N1` (stereo not given), for which the Potency entry in assay [2], in assay [8] and in [3] was “inactive” each time. For the same compound, the values for the Potency in assay [7], in assay [10] and in assay [4] were 11.8 µM (active), 5.88 µM (active) and 29.7 µM (active), respectively.
For the compound `NNC(=O)c1ccccc1`, the Potency entry in assay [2], in assay [8], in assay [9], in [7], in assay [10] and in assay [5] was “inactive” in each case. The Potency entry in [6] and in assay [4] was “inactive” throughout.
Turning to `Clc1ccc(C(c2ccccc2Cl)C(Cl)(Cl)Cl)cc1` (stereo not given), the Potency entry in assay [2], in assay [8] and in assay [3] was “inactive” in each case. The Potency in [4] is 49.3 µM (active) and 28.7 µM (active).
As to `CCCCCCCCCCCCCCCCCCn1cc[n+](C)c1`, the Potency entry in assay [1] was “inactive”. Further, the Potency in [5] is 15.3 µM (active); in [3], 43.4 µM (active); in [4], 10.9 µM (active).
Take `CCCCCCCCCCCCBr`: the Potency entry in [2], in [9], in [7], in assay [3], in assay [6] and in [4] was “inactive” each time.
For the compound `OC(c1ccc(Cl)cc1)(c1ccc(Cl)cc1)C(Cl)(Cl)Cl`, the Potency result in assay [2] is “inactive”. The Potency in assay [7] was 15.5 µM (active); in assay [5], 43.3 µM (active).

For the origin of these results see PubChem BioAssay (Tox21).
